Measurements: ChEMBL document CHEMBL3988442, “University of Dundee, Small-Polar-MMV Screening Library” (2021)
The whole screen tested about 48,000 compounds, of which about 13,000 (27%) showed an effect of 50% or more. This is one part of the list.

Test system: Wolbachia pipientis
Assay: Anti-Wolbachia Cell-Based Screen
Assay type: functional
Set-up: scale not given: in the data most compounds retested in dose-response had high values
Details: 5 µM

| Structure (SMILES) | Percent Effect [%] |
| --- | --- |
| Cc1ccc(CC(=O)N2CCCCC2c2nc(C)cs2)cn1 (stereo not drawn) | 2.602 |
| COc1cc(C(=O)NCC2CCCO2)nc2c(C)cc(F)cc12 (stereo not drawn) | 102.3 |
| Cc1ccc2cnn(CCC(=O)Nc3c(C)nn(C)c3C)c2c1 | -9.349 |
| COc1cccc(Nc2nc(C3CCNCC3)c3sc(C)c(C)n23)c1.Cl | 130.3 |
| COc1ccccc1OC1CCN(C(=O)c2cccc(O)c2C)CC1 | 0.8848 |
| COc1ccc2nnc(CCC(=O)Nc3nc4c(s3)CCC4)n2n1 | 122.5 |
| O=C(N1CCOCC1)N1CCC(Nc2ccncn2)CC1 | 6.366 |
| CN(C)CCN1C[C@@H]2CN(C(=O)C3CC=CC3)C[C@@H]2C1=O | -2.917 |
| Cc1n[nH]c(C2CN(C(=O)c3ccc4c(c3)COC4)CCO2)n1 (stereo not drawn) | -48.4 |
| O=C(NCC(O)c1cccs1)c1cccc(Cl)c1 (stereo not drawn) | -18.24 |
| O=C(C1CCCCC1)N1CCC(c2n[nH]c3nccnc23)CC1 | 126.4 |
| Cc1cc(C)n(-c2cncc(N3CCN(C(=O)C(C)C)CC3)n2)n1 | -1.845 |
| CC(C)Oc1cccc(CN2CCC(c3n[nH]c4ncccc34)CC2)c1 | 89.98 |
| Cc1c(C(C)NC(=O)Nc2ccccc2F)cnn1C (stereo not drawn) | 3.461 |
| CNC(=O)c1ccc(C2CN(C(=O)c3c[nH]nc3C)CCO2)nc1 (stereo not drawn) | 101.4 |
| CCn1cc(NC(=O)CN2C(=O)CC(C)(C)c3ccccc32)cn1 | 116.8 |
| CC(c1nc(-c2ccccc2)no1)N1CC(n2cccn2)C1 (stereo not drawn) | -11.21 |
| CSCCC1c2nc[nH]c2CCN1Cc1ccccc1C(F)(F)F (stereo not drawn) | -7.167 |
| COCCN1CC2(CCCN(C(=O)NCc3ccccc3)C2)CCC1=O (stereo not drawn) | -41.75 |
| COc1nccnc1-c1cc(NC2CCCC2)nc2[nH]ccc12 | -1.982 |
| Cc1n[nH]c(=O)c2c(NC(=O)CN3CCOC(C)C3)oc(C)c12 (stereo not drawn) | 0.9329 |
| CCOc1cc(CNC(=O)NC2CC=CC2)ccc1OC(F)F | -3.557 |
| O=C(NCC(O)c1ccc(Cl)s1)c1ccoc1 (stereo not drawn) | 3.126 |
| CSc1cc2c(cc1NC(=O)NCC1CCOC1)OCCO2 (stereo not drawn) | 0.9768 |
| CCC1C=CCN1C(=O)c1cc(COc2ccccc2OC)[nH]n1 (stereo not drawn) | 105.4 |
| Cc1ccc(-c2nc(C(=O)N(C)CC(=O)N3CCCC3)cs2)c(C)c1 | 2.536 |

| Structure (SMILES) | Percent Effect [%] |
| --- | --- |
| CCOc1cc(C(=O)N2CCCC(c3noc(C)n3)C2)ccc1OC (stereo not drawn) | 123.2 |
| CC[C@@]1(O)CCN(c2ncc(Cl)cc2C(F)(F)F)C[C@H]1O | -3.293 |
| CN1CCOC(CN(C(=O)Cc2ccccc2F)c2nccs2)C1 (stereo not drawn) | -6.62 |
| CN(C)Cc1cn2c(n1)CN(CC1CCCC1)CC2.O=C(O)C(F)(F)F.O=C(O)C(F)(F)F | -16.91 |
| CC1(C)CNC(=O)CN(C(=O)COc2ccccc2)C1 | 99.32 |
| COc1ccc(Cn2c(=O)n(C)c(=O)c3sccc32)cc1 | 5.606 |
| COc1cccc(C(C)N2CCN(S(=O)(=O)c3ccccc3)CC2)c1 (stereo not drawn) | -3.731 |
| O=C(C1CCC2(CCN(CC3CCOCC3)CC2)O1)N1CCCCO1.O=C(O)C(F)(F)F (stereo not drawn) | -16.72 |
| CCc1cnc(N2C[C@H]3C[C@H](C(=O)NCC(C)C)[C@@H](C2)O3)nc1 | -2.395 |
| Cc1noc2nc(C3CCN(Cc4ccccn4)CC3)cc(C(F)F)c12 | 126.2 |
| O=C(CN1C(=O)CCC1=O)N1Cc2cncnc2C1 | 12.03 |
| O=C(NCC1CCOC1)c1csc(Cc2ccccc2)n1 (stereo not drawn) | 5.242 |
| NS(=O)(=O)N1CCc2ccc(NC(=O)Cc3ccc(F)cc3)cc21 | -5.162 |
| COc1cccc2c1OCCCN(Cc1ncccc1C(=O)O)C2 | 13.59 |
| COCCn1cc(C(=O)N2CCCC2c2ccncc2)c2ccccc21 (stereo not drawn) | 12.21 |
| CN(C)c1ncc(C(=O)N2C[C@H]3C[C@H](Oc4ccccc4)C[C@H]3C2)cn1 | 125.1 |
| COc1c(C)cnc(CNC(=O)CCOCc2ccccc2)c1C | 7.332 |
| CC(C)C(=O)N1CCOC2(COCCN(c3ncccn3)C2)C1 (stereo not drawn) | 1.497 |
| Cc1ncnc(NCc2cc3n(n2)CCCN(S(C)(=O)=O)C3)c1C | 3.244 |
| CN(C)c1cc(CNC(=O)c2cccnc2O)ccn1 | 123.9 |
| CC(C)(C)c1ncc2c(n1)CN(C(=O)C(C)(C)n1cccc1)C2 | 2.811 |
| COCCCNC1CCCN(c2ccc(C)nn2)C1 (stereo not drawn) | 22.77 |
| O=C1CCc2cc(S(=O)(=O)NC(=O)c3ccc4c(c3)OCO4)ccc2N1 | -58.45 |
| Cn1cc(NC(=O)CCc2ccsc2)ccc1=O | -1.148 |
| COC1COC2(CCN(C(=O)c3cocn3)CC2)C1 (stereo not drawn) | -7.314 |
| COc1ccc(NC(=O)C2CC(=O)N(C)C2)cn1 (stereo not drawn) | 112.1 |

| Structure (SMILES) | Percent Effect [%] |
| --- | --- |
| O=C(c1ccc(NCc2ccco2)nc1)N1CCc2ccccc21 | 16.32 |
| Clc1ccc(OCCCN2CCOC(Cn3cncn3)C2)cc1 (stereo not drawn) | 88.34 |
| c1cnc(OCc2nnc3n2CCN(Cc2ccco2)C3)nc1 | -5.792 |
| Cn1ccnc1C(=O)NC[C@H]1OC[C@@H]2CCN(S(C)(=O)=O)C[C@@H]21 | -43.59 |
| O=C(O)C(F)(F)F.O=C(O)C(F)(F)F.c1csc(CN2CCOCC3(CCN(C4CCOCC4)C3)C2)n1 (stereo not drawn) | 4.386 |
| CS(=O)(=O)NCCNC(=O)c1cnc(-c2ccccc2)nc1 | 5.162 |
| Cc1cccc2c1nc1n2[C@@H](CNC(=O)c2cncnc2)COC1 | -4.11 |
| CN(C)CC1(O)CCCN(C(=O)c2cnc(-c3ccccn3)nc2)C1 (stereo not drawn) | 7.408 |
| Cc1ccc(C)c2c(O)cc(CN3CCC(c4nncn4C)CC3)nc12 | 4.156 |
| Cc1cc(C)c2c(N3CCN(Cc4ncccc4C)CC3)ncnc2n1 | -39.06 |
| O=C(c1ccc(O)c(Cl)c1)N1C[C@@H](CN2CCCCCC2)[C@@H](CO)C1 | -0.5835 |
| Cc1cccnc1CN1CCN(C(=O)c2cc(Cl)c[nH]c2=O)CC1 | -31.74 |
| O=C(O)c1ccc(CN2CCCC(Cc3ccn[nH]3)C2)cc1 (stereo not drawn) | 99.33 |
| CNC(=O)C(NC(C)=O)c1ccc(F)c(F)c1 (stereo not drawn) | -14.34 |
| CNC(=O)c1cc2c(nc1N(C)C)CCN(c1ncc(F)cn1)CC2.O=C(O)C(F)(F)F | 86.67 |
| CS(=O)(=O)Cc1cccc(C(=O)NCC2Cc3ccccc3O2)c1 (stereo not drawn) | -6.812 |
| CC(C)CN1C(=O)CC[C@H]2CN(C(=O)c3ncc[nH]3)CC[C@H]21 | 5.326 |
| O=C(O)C1(n2ccc(-c3ccco3)n2)CCN(Cc2ccccn2)CC1 | 96.1 |
| Cc1ccc(N2CCCC(NC(=O)C(C)(C)C#N)C2=O)cc1 (stereo not drawn) | -7.395 |
| CCCc1noc(CCC(=O)N2CCCCC2Cn2cc(C)cn2)n1 (stereo not drawn) | 117.6 |
| Cc1cnn(CC(=O)N2CCC(c3ccn4nccc4n3)CC2)c1 | 130 |
| CCCNC(=O)c1cc(Br)c2c(c1)OCCO2 | -33.44 |
| COc1cc2c(nn1)CCN(Cc1ncc(C(C)(C)C)o1)C2 | 5.733 |
| CC(C)n1cnnc1CN(C)CC1CCOC1 (stereo not drawn) | -3.944 |
| Cc1cccc(S(=O)(=O)N2CC[C@H]3[C@H]2CCN3c2ncccn2)c1.O=C(O)C(F)(F)F | -3.796 |
| CC(C)Oc1ccccc1CNC(=O)N1CCC(n2cncn2)CC1 | 15.2 |

| Structure (SMILES) | Percent Effect [%] |
| --- | --- |
| Cc1cnc(N2C[C@@H]3[C@@H](C2)OCC(=O)N3C)nc1 | -11.2 |
| COCC1c2c(cnn2C)CCN1Cc1ccc(F)cc1.O=C(O)C(F)(F)F.O=C(O)C(F)(F)F (stereo not drawn) | 5.645 |
| O=C(NCCn1ccc(-c2ccccn2)n1)C1CC1 | -0.9217 |
| CN1CCCN(c2nc3c(cnn3C(C)(C)C)c(=O)[nH]2)CC1 | -5.062 |
| N#Cc1cccc(CNc2cc(CO)ccc2Cl)c1 | -41.9 |
| O=C1NCC(C(=O)N(Cc2ccc(C(F)(F)F)cc2)C2CC2)N1 (stereo not drawn) | -7.127 |
| COC1COC2(CCN(C(=O)c3cnc(C)cn3)CC2)C1 (stereo not drawn) | 14.55 |
| CCc1cc(NC(CCO)c2ccc(OC)cc2)n2nccc2n1 (stereo not drawn) | 6.902 |
| CC(C)(Oc1ccc(F)cc1)C(=O)NCc1ccco1 | -9.094 |
| CN(C)C(=O)[C@H]1C[C@@H]2CN(S(=O)(=O)c3ccccc3)C[C@H]1O2 | 1.569 |
| C=C(C)COc1cccc(CN(C)C(C)c2nccs2)c1 (stereo not drawn) | 12.61 |
| COc1ccc(CC(C)(O)CNC(=O)Cc2cccs2)cc1 (stereo not drawn) | 5.181 |
| Cc1ccccc1N1CCN(c2ccncn2)C(C)C1 (stereo not drawn) | 0.9098 |
| COc1ccc2cc(CN(C)CCc3cn[nH]c3)c(=O)[nH]c2c1 | -3.299 |
| Cn1nnnc1SCCNC(=O)C1CCN(C(=O)C2CC2)CC1 | 0.3316 |
| CC(C(=O)NCc1cccc(N2CC=CC2)c1)n1cccn1 (stereo not drawn) | -4.465 |
| O=S(=O)(C1CC1)N1CCCn2nnc(Cn3cccc3)c2C1 | 109 |
| Cc1nnc(NC(=O)CN(C)C2CCCN(c3cccnn3)C2)s1 (stereo not drawn) | 131.3 |
| CCCC(O)CN1CC(C)(C)CN(C(=O)CCc2ccccc2)CC1=O (stereo not drawn) | 81.6 |
| CN(C)CCOCC1CN(C(=O)c2ccnnc2)Cc2ccnn2C1.O=C(O)C(F)(F)F.O=C(O)C(F)(F)F (stereo not drawn) | 5.316 |
| CN(Cc1cccnc1)[C@@H]1CN(c2ccccn2)[C@@H]2CCCO[C@H]12 | 82.23 |
| NC(=O)CCOc1ccc(NC(=O)c2ccccc2OC(F)F)cc1 | 5.121 |
| Cn1cc(CCNC(=O)C2(c3cccc(Cl)c3)CC2)cn1 | 11.84 |
| Cc1nc(-c2ccoc2)n(CC(=O)N(C)CC(C)C)c1C | 99.79 |
| O=C(Nc1ccc(Cn2cccn2)cc1)N1CCC(CO)CC1 | 5.025 |
